Compound activity: PubChem, several laboratories
sPLA2-III inh – human group III sPLA2 inhibitors, primary screen, biochemical, QFRET, BODIPY PC-A2 liposome substrate. Group 3 secretory phospholipase A2 (Homo sapiens), Q9NZ20. QFRET BODIPY PC-A2 liposome hydrolysis, fluorescence. inhibition, % at 12.2 µM. actives 0.56% (n = 370,000). AID 743126, 2013;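 active means inhibition above mean plus 3 SD of compounds lying within the high and low control bounds, cut at about 19% in these data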;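 further: 0% = median of test compound wells and 100% = no enzyme DMSO wells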
KLK7 zymogen act – proKLK7 zymogen activators, primary screen, biochemical, fluorescence intensity; Kallikrein-7 (Homo sapiens), P49862; purified proKLK7, EDANS-DABCYL substrate fluorescence; 100% is mature enzyme control, 0% vehicle; activation, % at 7 µM; actives 0.9% (n = 370,000);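 active means activation above the mean of all tested compounds plus 3 SD, computed per campaign excluding outliers beyond control limits, cut at about 13% in these data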
ADAM10 inh – human ADAM10 inhibitors, primary screen, biochemical, QFRET, HTS; AID 720582, 2013; recombinant ADAM10, EDANS/DABCYL FRET peptide cleavage, 3 h; inhibition, % at 7 µM; Disintegrin and metalloproteinase domain-containing protein 10 (Homo sapiens), O14672; actives 0.62% (n = 370,000);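 active means inhibition above a per-campaign cutoff equal to the mean of compounds falling between control-based bounds plus 3 SD, cut at about 20% in these data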;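 further: 0% = DMSO wells while the 100% control is not disclosed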
ADAM17 inh – ADAM17 inhibitors, primary screen, biochemical, QFRET; inhibition, % at 6.95 µM; actives 0.83% (n = 370,000); AID 720648, 2013; Disintegrin and metalloproteinase domain-containing protein 17 (Homo sapiens), P78536; recombinant ADAM17, EDANS/DABCYL FRET peptide cleavage;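 active means inhibition above the mean of compounds lying between control limits plus 3 SD, set per campaign, cut at about 8.5% in these data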;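 further: 0% = DMSO-only wells as the low control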
Target sequence (P78536 215-824 limits assumed): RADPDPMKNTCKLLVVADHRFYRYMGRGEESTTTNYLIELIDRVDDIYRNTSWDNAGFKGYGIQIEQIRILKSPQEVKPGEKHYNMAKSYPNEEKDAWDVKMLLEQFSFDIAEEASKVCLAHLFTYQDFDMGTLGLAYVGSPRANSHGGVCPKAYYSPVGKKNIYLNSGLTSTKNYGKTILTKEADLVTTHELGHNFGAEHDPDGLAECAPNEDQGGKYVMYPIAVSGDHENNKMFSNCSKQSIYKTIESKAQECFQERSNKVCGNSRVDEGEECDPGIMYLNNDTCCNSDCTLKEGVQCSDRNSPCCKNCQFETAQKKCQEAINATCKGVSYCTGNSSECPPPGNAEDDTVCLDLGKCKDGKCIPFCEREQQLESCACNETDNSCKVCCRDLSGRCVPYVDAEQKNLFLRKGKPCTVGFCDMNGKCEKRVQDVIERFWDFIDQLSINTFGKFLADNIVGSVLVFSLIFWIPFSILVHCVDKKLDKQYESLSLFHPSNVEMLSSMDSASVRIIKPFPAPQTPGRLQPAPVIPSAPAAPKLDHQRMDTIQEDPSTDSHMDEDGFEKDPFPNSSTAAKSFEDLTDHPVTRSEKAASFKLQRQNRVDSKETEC
CendR NRP1 mod – modulators of CendR peptide binding to NRP-1, primary screen, biochemical, fluorescence polarization, uHTS | Neuropilin-1 (Homo sapiens), O14786 | FAM-RPARPAR peptide binding to NRP-1 | inhibition, % at 25 µM | actives 0.85% (n = 360,000) | AID 602438, 2012;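 active means inhibition or corrected inhibition above about 18%, plus a signal ratio from 0.5 to 1.5, limit read from the data, passing the limit was not always enough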
proKLK7 act conf – proKLK7 zymogen activators, confirmation, biochemical, fluorescence intensity, triplicate; activation, % at 7 µM; actives 68% (n = 3,200); shares compounds with KLK7 zymogen act; purified proKLK7, EDANS-DABCYL substrate fluorescence; scaled: vehicle 0, mature enzyme 100;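 active means activation, as change over the incubation, above the mean of all tested compounds plus 3 SD, cut at about 13% in these data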
EDANS-DABCYL int – EDANS-DABCYL substrate optical interference, artefact control for kallikrein-7 zymogen activator project, biochemical, fluorescence intensity, high throughput; AID 686952, 2013; shares compounds with KLK7 zymogen act; activation, % at 7 µM; actives 80% (n = 3,200); no enzyme, 4 h; solvent 0%, active enzyme control 100%;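 active means activation above the all-compound mean plus 3 SD, ignoring values outside control-based bounds, cut at about 4.8% in these data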;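 further: value is the 4 h activation minus the activation read at time zero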
K7 EDANS ctr – counter-screen for kallikrein-7 activators: EDANS-DABCYL interference, dose response; EDANS-DABCYL peptide fluorescence interference, no enzyme; actives 20% (n = 250); EC50, µM; shares compounds with KLK7 zymogen act;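 active means compounds that raise the fluorescence signal in this interference counterscreen, with EC50 at or below 10 µM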;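 further: intact quenched peptide substrate alone read at 355 nm excitation and 520 nm emission; signal is fluorescence gain from T0 to T4 after four hours at room temperature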
An asterisk follows results filed as active; i = inactive; . = not tested or not shown. This is a sample that favours compounds with a hit; in the whole collection about 3.4% have one here.

SMILES | sPLA2-III inh | KLK7 zymogen act | ADAM10 inh | ADAM17 inh | CendR NRP1 mod | proKLK7 act conf | EDANS-DABCYL int | others
CCCCCCCCN1C(=O)[C@@H](CC(=O)N2CCN(C(=O)c3ccco3)CC2)C[C@@]2(C(=O)OC)C1=C[C@H](C1CCCC1)O[C@@H]2C | -4 | 0 | 9 | 1 | . | . | .
CC(C)Oc1cccc(-c2n[nH]c(=S)n2N=Cc2ccc(OCc3ccccc3)cc2)c1 | -20 | -1 | -4 | 1 | . | . | .
O=C(CCc1ccccc1)N[C@H]1[C@H](OCc2ccccc2)CCC[C@@]12C(=O)N(Cc1ccccc1)c1ccc(-c3cnccn3)cc12 | -19 | -13 | -263 | -75 | . | . | .
N#CCC[C@H]1CC[C@]2(CCCN(C(=O)C3CCCC3)C2)O1 | 5 | 0 | 5 | 3 | . | . | .
O=C(O)c1cc2nccc(-c3ccco3)n2n1 | 0 | 18* | -243 | -90 | 2 | 23* | 22*
C=CCNC(=O)CSc1ncc2c(n1)-c1c(csc1SC)CC2 | 3 | 46* | i | i | 8 | 59* | 69*
Cn1ccc2c(-c3ccc(C(=O)O)cc3)cc3c(c21)C1CCC3O1 (stereo not given) | -10 | 79* | i | i | 13 | 66* | 70*
COC(=O)CSc1nnc(-c2cccs2)o1 | -2 | 1 | -5 | 0 | . | . | .
CN1C(=O)c2ccccc2N(C)C1c1ccc2c(c1)OCO2 (stereo not given) | 3 | 19* | i | -416 | -14 | 22* | 18* | K7 EDANS ctr=>69
COc1cccc(-c2ccc(CC[C@H]3O[C@H]4CC[C@@H](CO)O[C@H]4C[C@H]3NC(=O)c3cnccn3)cc2)c1 | -22 | 0 | 13 | 5 | . | . | .
COc1cc(C2N(C)C(=O)c3ccccc3N2C)ccc1O (stereo not given) | 3 | 46* | i | i | 2 | 43* | 42*
O=C1C[C@@H](O)[C@H](O)c2cccc(O)c21 | -2 | 2 | -9 | -1 | . | . | .
CC1(Cc2ccccc2OC(F)(F)F)C(=O)Nc2ccc(S(=O)(=O)NC3CCCCC3)cc21 (stereo not given) | -3 | 0 | 10 | 6 | 6 | . | .
COC(=O)C[C@@H]1CC[C@@H]2[C@@H](COc3ccc(NC(=O)Nc4cccc(Cl)c4)cc3C(=O)N2C)O1 | -22 | 1 | 5 | 2 | . | . | .
S=C(Nc1ccccc1)N1CCCCC1 | 0 | 0 | 2 | 0 | -9 | . | .
COc1cc2c(cc1OC)C(C1C(=O)CC(C)CC1=O)N(C(=O)CCl)CC2 (stereo not given) | -11 | 213* | i | -222 | -3 | 9 | 9.7*
C[C@@H]1[C@@H](O)C[C@@]2(C[C@H](O)c3ccccc3O2)O[C@H]1c1ccccc1 | -4 | 0 | -1 | 3 | . | . | .
CC[C@@H]1C(c2ccc(F)cc2)=NN(c2ccccc2)[C@H]1C(=O)N1CCOC1=O | 4 | 81* | -90 | -23 | -28 | 64* | 54* | K7 EDANS ctr=7.4*
COC(=O)[C@]12C[C@H](CC(=O)N3CCC(c4ccccc4)CC3)C(=O)N(CCC3=CCCCC3)C1=C[C@H](C(C)C)O[C@@H]2C1CC1 | -4 | 0 | -1 | -3 | . | . | .
CCOC(=O)N1CCN(S(=O)(=O)c2ccc(C(=O)Nc3sc4c(c3C(N)=O)CC(C)(C)NC4(C)C)cc2)CC1 | -13 | 57* | -28 | 1 | 0 | -33 | -5
Cc1nc2ccc(-c3nc4cc(N)ccc4o3)cc2[nH]1 | 0 | 28* | -385 | -93 | 4 | 46* | 49*
CCCc1cc2c(O)ccc(O)c2c(=O)o1 | -25 | 36* | i | -186 | . | 256* | 268*
Cc1cc2[nH]c(=O)c(=O)[nH]c2cc1S(=O)(=O)NC1CCCCC1C (stereo not given) | . | . | . | . | -14 | . | .
CCCC1CCC2(CC1)CCC2OC(=O)Nc1cccc(Cl)c1 (stereo not given) | -3 | . | -3 | -2 | . | . | .
O=c1c2oc3ccccc3c2[nH]c(=S)n1-c1ccccc1 | 17 | 1 | 1 | -1 | -5 | . | .
SMILES | sPLA2-III inh | KLK7 zymogen act | ADAM10 inh | ADAM17 inh | CendR NRP1 mod | proKLK7 act conf | EDANS-DABCYL int | others
Cc1cc(C(=O)Nc2ccccc2)c(C)o1 | -5 | 1 | -8 | -4 | 8 | . | .
COc1ccc(OC)c(/C=N/NC(=O)c2ccncc2)c1 | 8 | 41* | -15 | -6 | 7 | 41* | 39*
C[C@@H]1CN([C@@H](C)CO)C(=O)CCCn2cc(nn2)CO[C@H]1CN(C)C(=O)Nc1ccc2c(c1)OCO2 | 7 | 0 | -20 | -3 | . | . | .
Cc1cc2oc3cc(NCCC4CCCN4C)ccc3c(=O)c2cc1C (stereo not given) | -13 | 62* | i | i | -8 | 68* | 64*
COc1ccc(OC)c(N=c2ssnc2Cl)c1 | 7 | 0 | 12 | 1 | 2 | . | .
C#CCn1c(=NC(=O)c2ccc(S(=O)(=O)N3CCCc4ccccc43)cc2)sc2cc(S(N)(=O)=O)ccc21 | 16 | 51* | 11 | 2 | -27 | 8 | 24*
COCCCn1c(C(=O)N2CC(C)OC(C)C2)cc2c(=O)n3ccccc3nc21 (stereo not given) | 6 | 83* | i | i | 10 | 70* | 71*
COc1ccc2oc(=Nc3cc(F)ccc3F)c(C(N)=O)cc2c1 | 4 | -1 | -141 | -63 | 4 | . | .
Cc1ccc2cc3cc(C(=O)NCCCN4CCCC4)oc3nc2c1 | 2 | 11 | i | -368 | 2 | . | .
CCNS(=O)(=O)c1ccc2c3c(cccc13)C(=O)N2 | 4 | 86* | i | -441 | -12 | 68* | 82*
O=C(COC(=O)C1CC1)NCCc1ccccc1 | 2 | 0 | -14 | 1 | 6 | . | .
CC1CC(C)CN(CCCNC(=O)c2cc3c(s2)-c2ccccc2OC3)C1 (stereo not given) | -7 | 44* | i | i | 9 | -37 | -60
